Compound activity (PubChem)
An excerpt weighted towards active compounds, which were near 4% of everything screened.
HSV augment = HSV replication enhancement. HSV replication augmentation in cells, fold increase. maximum fold increase. 220,000 compounds, 0.005% hits; in the data active = maximum fold increase above about 1.5; inconclusive = no clear call, values can overlap the other calls; tested in PC3 cells
ROMK mod = modulates human ROMK potassium channel activity; 130,000 compounds, 2% hits; B-score at 10 µM; Tet-inducible ROMK, thallium flux fluorescence; actives lie on both sides;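 active = signal ratio slope over the read window, or its plate-corrected B-score, at least 3 SD from the plate mean, either direction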;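 note: B-score of the F/F0 ratio slope over 7 to 12 s after thallium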
Cl transport mod = modulates chloride dependent transport by human KCC2; Q9H2X9; KCC2 cells, thallium flux FluoZin-2 fluorescence; B-score of Tl+ flux slope (higher = more flux/activation; lower = inhibition) at 10 µM; 190,000 compounds, 2.2% hits; AID 1456;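 active = thallium flux slope and its plate-corrected score both differing from the plate sample mean at a set confidence after two filtering rounds, in either direction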;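 note: slope of fluorescence scaled to starting intensity during 10 to 20 s after thallium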
Measles CPE = protection of cells from measles virus; Measles virus-infected cells, CPE protection, absorbance; protection (pct of control), % at 4 µM; 140,000 compounds, 1.5% hits; in the data active = protection mostly above about 24%, no sharp cut-off; inactive = mostly below about 26%
Arbovirus inh = arbovirus infection inhibition; arbovirus infection cell-based antiviral screen; inhibition, % at 10 µM; 200,000 compounds, 0.37% hits; AID 1251; in the data active = inhibition above about 30%
ROMK retest = retested hit modulating human ROMK potassium channel; shares compounds with ROMK mod; ROMK thallium flux, fluorescence ratio; stronger effect = lower value; normalized thallium flux (F/F0 slope) at 10 µM; 3,000 compounds, 54% hits; AID 1917;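 active = Flux at 10 µM at least 3 SD below or above vehicle control mean in one or both replicates; inconclusive = no clear call, values can overlap the other calls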
Numbers without * were called inactive; i = inactive; ? = inconclusive; / = no result shown.

SMILES | HSV augment | ROMK mod | Cl transport mod | Measles CPE | Arbovirus inh | ROMK retest
CCOC(=O)c1c(CSc2ccc(C)cc2)n(C)c2cc(Br)c(O)c(CN(C)C)c12 | i | / | / | / | 19.3 | 0.0515*
Cc1sc2ncnc(SCc3ccc(C(=O)O)cc3)c2c1C | i | -0.0906 | 1.37 | / | 6.8 | /
Cc1cnn(C(=O)c2cc(-c3ccccc3)nc3ccccc23)c1 | i | / | / | 7.3 | 4.9 | /
O=[N+]([O-])c1cc(S(=O)(=O)NC2=NCCCCC2)ccc1NCC1CCCCC1 | i | -7.65* | -0.201 | / | -17.1 | 0.0592*
COc1ccc(-c2nc(CS(=O)CC(=O)NCc3cccnc3)c(C)o2)cc1 (stereo unspecified) | i | / | 1.35 | 3.7 | 0.6 | /
CCSc1nc2c(c(=O)n1CC)SC(C)C2 (stereo unspecified) | i | / | 0.193 | 3.4 | 9.2 | /
COCCN(CCOC)C(=S)Nc1cc(S(=O)(=O)N(C)C)ccc1C | i | 4.33* | -0.0456 | / | 0.4 | 0.0822
O=c1[nH]c(CSc2nc3ccccc3s2)nc2ccccc12 | i | / | 1.33 | / | / | /
N#Cc1cc(C(=O)c2ccccc2O)cn(-c2nccs2)c1=O | / | -8.41* | i | 2.8 | -19.2 | 0.0251*
CCOC(=O)CN(c1cc([N+](=O)[O-])ccc1OC)S(C)(=O)=O | i | -0.347 | 0.292 | / | 2.6 | /
O=c1oc2ccccc2c(Nc2ccccc2O)c1[N+](=O)[O-] | i | -0.227 | -1.87 | / | -26.7 | /
Nc1nc(Nc2ccccc2F)nc(N2CCOCC2)c1[N+](=O)[O-] | i | / | -0.0506 | / | / | /
O=C(c1ccc(C(F)(F)F)cc1)C1CCCN(Cc2cccn2-c2ncccn2)C1 (stereo unspecified) | i | -1.14 | 1.21 | / | -17.0 | /
CC(C)(C)CC(C)(C)NCC(O)COc1c(F)cc(Br)cc1F (stereo unspecified) | i | -3.23* | 0.792 | 6.5 | -43.9 | 0.0536*
COCc1c(C(=O)N/N=C/c2cccc3ccccc23)nnn1-c1nonc1N | i | 0.267 | 1.18 | / | -8.3 | /
O=C(CCn1c2c(c3ccccc31)CCCC2)NNC(=O)c1ccc([N+](=O)[O-])cc1 | i | / | -3.21 | 12.8 | 14.2 | 0.0476*
CCC(=O)Oc1ccc(-c2cnc3ccccc3n2)cc1 | i | / | -0.0112 | 12.8 | -8.0 | /
CC1CN(c2ccc([N+](=O)[O-])c(NCCOc3ccccc3)c2)CCN1 (stereo unspecified) | i | -2.51* | 0.263 | / | -40.2 | 0.062*
N#C/C(=C(/O)c1ccco1)c1nc2ccccc2s1 | i | / | -1.33 | 13.1 | -11.3 | /
Cc1cccn2c(CNC3CCCc4ccccc43)c(C(=O)N3CCCCC3)nc12 (stereo unspecified) | i | -2.97* | 0.48 | / | 10.1 | 0.0609*
CC1CC(C)CN(CC(=O)NCCc2ccc(S(N)(=O)=O)cc2)C1 (stereo unspecified) | i | -0.413 | 0.664 | / | 6.5 | /
COC(=O)[C@@]1(Cc2ccc(F)cc2)[C@H]2c3cc(C(=O)N(C)C)n(CCc4ccc(OC)c(Br)c4)c3C[C@H]2CN1C(=O)c1ccccc1 | / | -3.85* | -0.451 | 2.9 | -20.4 | 0.0563*
COCC(=O)Nc1sc2c(c1C(=O)OC)C(C(=O)OC)CC2 (stereo unspecified) | i | / | 0.814 | 16.3 | -4.5 | 0.0812
Cc1nc(N2CCN(Cc3ccccc3)CC2)nc2c1CCC2 | i | 1.57 | -1.24 | / | -8.3 | /
Cn1nnnc1SCC1=C(C(=O)O)N2C(=O)[C@@H](NC(=O)[C@H](O)c3ccccc3)[C@H]2SC1 | i | 0.298 | -0.779 | 14.4 | 8.8 | /
SMILES | HSV augment | ROMK mod | Cl transport mod | Measles CPE | Arbovirus inh | ROMK retest
OCC(Cc1ccccc1)Nc1c2ccccc2nc2ccccc12 (stereo unspecified) | i | -6.36* | -0.016 | 10.4 | -31.7 | 0.0412*
CCn1cc(S(=O)(=O)N2CCN(Cc3ccc(F)cc3)CC2)cn1 | i | -23.4* | -1 | / | -1.4 | 0.0835
CCC(C)c1ccccc1NC(=O)COC(=O)c1ccc2[nH]c3c(c2c1)CCCC3 (stereo unspecified) | i | 0.502 | 0.133 | 3.6 | -3.8 | /
CNC(=O)c1nnsc1S(=O)c1ccc(Cl)cc1 (stereo unspecified) | i | -8.78* | 0.615 | / | -37.7 | 0.049*
COc1cc(/C=C2\C(=N)N3N=CSC3=NC2=O)cc(Br)c1OC(=O)c1ccco1 | ? | -10* | -2.79 | / | 10.1 | 0.0321*
FC(F)(F)c1cccc(-c2nc3nc(Cl)c(Cl)nc3[nH]2)c1 | i | / | -2.15 | / | / | /
CC(Sc1n[nH]c(N)n1)C(=O)Nc1ccc(Cl)cn1 (stereo unspecified) | i | 0.549 | -0.269 | / | 3.8 | /
COc1ccc(NC(=O)c2ccccc2-c2ccc(C(F)(F)F)cc2)cc1S(=O)(=O)N1CCOCC1 | i | -0.597 | 0.0385 | 7.4 | 2.6 | /
CCOC(=O)N1CCN(CC(=O)Nc2sc(CC)cc2C(=O)c2ccc(OC)cc2)CC1 | i | -0.816 | -2.69 | / | / | /
Cc1cc(-c2n[nH]c(=S)n2/N=C/c2cccs2)n[nH]1 | i | / | 0.735 | 16.5 | -3.2 | /
O=C(NCc1ccc(OC(F)(F)F)cc1)C1CC(c2cccc(F)c2)=NO1 (stereo unspecified) | i | / | 0.594 | / | / | /
COc1cc(/C=C/C(=O)OCC(=O)NC(=O)NC(C)C)cc(S(=O)(=O)N2CCc3ccccc32)c1OC | i | 0.631 | -2.66 | / | -1.2 | /
CCc1ccc(-n2c(SCC(=O)Nc3cccc(S(=O)(=O)NC4=NCCCCC4)c3)nc3ccccc3c2=O)cc1 | i | -2.68* | 1.28 | 6.9 | 1.8 | ?
NC(=S)NC1CCS(=O)(=O)C1 (stereo unspecified) | i | 1.11 | 0.216 | / | 13.4 | /
N#C/C(=N\Nc1cccc2ccccc12)c1nnc2n1CCCCC2 | i | / | -0.0276 | 20.6 | -3.3 | 0.0587*
COc1ccccc1-n1c(SCC(=O)NCc2ccc3c(c2)OCO3)nc2cc([N+](=O)[O-])ccc21 | i | -1.93 | 0.688 | 5.8 | -13.9 | /
CCC1=NN(C(=O)c2cccnc2)C(O)(C(F)(F)F)C1 (stereo unspecified) | i | -0.318 | -0.017 | 18.5 | 5.2 | /
COc1ccc(-c2[nH]ncc2CN2CCC(C(=O)c3ccc(F)cc3)CC2)cc1 | i | / | 0.054 | / | / | /
CC(C)NOC(=O)c1ccc(Cl)cc1 | i | -0.609 | -0.0365 | / | -3.2 | /
O=C(Nc1ccc(Cl)cc1)N1CCCN(Cc2ccc(F)cc2)C1 | i | -2.74* | 3.02 | 4.9 | -43.1 | 0.0565*
O=c1cc(-c2ccc(O)cc2)oc2ccc(O)cc12 | i | 2.47* | -0.623 | / | -5.8 | 0.0782
COc1cccc(-n2c(O)c(C=NCc3ccccn3)c3ccccc3c2=O)c1 | i | 0.313 | -1.1 | / | / | /
Cc1ccc(C2=CSC3=NS(=O)(=O)CCN23)cc1 | i | -0.191 | -0.445 | / | 18.3 | /
Cc1ccc(S(=O)(=O)NN2C(=O)/C(=C/c3cccn3C)SC2=S)cc1 | i | -0.84 | -0.881 | 6.6 | -26.9 | /
NC(CCC(=O)O)C12CC3CC(CC(C3)C1)C2 (stereo unspecified) | i | 2.45* | 0.751 | / | 10.1 | ?
O=C(O)CCS(=O)(=O)c1nc(-c2cccs2)cc(C(F)(F)F)n1 | i | -0.59 | / | 10.9 | 2.5 | /
NCCCNc1ccc([N+](=O)[O-])cc1C(F)(F)F | i | -8.31* | -0.167 | / | -12.2 | 0.0657*
CC(C)(C)NC(=O)COC(=O)c1snc(C(=O)NC2CCCCC2)c1N | i | -3.8* | -0.781 | 5.5 | 0.6 | 0.0716
